In article PMC5836133, “The intracellular immune receptor Rx1 regulates the DNA-binding activity of a Golden2-like transcription factor” one finds binding signal data, which are given here for 113 sequences.

Over roughly 16,000 sequences, “e-score” has its median near -0.044; the highest 2% begin near 0.38. The sample as a whole holds a higher share of the highest values than the screen did.

The target in this test is T1, GST-NbGlk1(82-244) (Nicotiana benthamiana).
T1 chain: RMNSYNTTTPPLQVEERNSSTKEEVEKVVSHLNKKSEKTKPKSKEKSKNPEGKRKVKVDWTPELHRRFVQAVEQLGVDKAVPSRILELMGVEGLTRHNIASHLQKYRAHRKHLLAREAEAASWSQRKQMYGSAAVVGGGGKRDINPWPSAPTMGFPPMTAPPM
The test is described as follows: protein-binding microarray; NbGlk1 is a Golden2-like transcription factor of Nicotiana benthamiana; high values mean tight binding. As to conditions: protein: recombinant; tags: GST (pTH6838); dsDNA, one strand shown.
As to AACGAGAT, the binding signal was determined as 0.309 ± 0.0377 E-score. The result for ATCCAGAA reads 0.288 ± 0.0705 E-score; that for AATCCTAC, 0.3426 ± 0.00211 E-score. On to ACGCTGAT, for which the binding signal was 0.235 ± 0.108 E-score. With ATCGCGAT the figure was 0.4239 ± 0.000981 E-score; with ACGATCCT, 0.272 ± 0.0244 E-score. The result for ATATATAT reads 0.244 ± 0.0459 E-score; that for AATGAAAT, 0.236 ± 0.00744 E-score; that for AATATCTC, 0.391 ± 0.0345 E-score. As for AATCTTGT, the binding signal is 0.397 ± 0.0291 E-score. With ACACAAAT, the binding signal stood at 0.204 ± 0.00827 E-score. With ATCTCTGC the figure was 0.311 ± 0.0301 E-score; with ATATGCAA, 0.29 ± 0.0125 E-score; with AATTGCGC, 0.227 ± 0.0136 E-score.

With ATCTGGAC, the binding signal came to 0.346 ± 0.0997 E-score. With ACGCAATA the figure was 0.2818 ± 0.000398 E-score. With ATGGATAC, the binding signal was 0.25 ± 0.0455 E-score. On to AGATTACG, for which the binding signal is 0.484 ± 0.00516 E-score.

Regarding ATTACGTC, the binding signal stood at 0.277 ± 0.0973 E-score. With ATATCCCA, the binding signal came out at 0.3708 ± 0.000904 E-score. The result for AAATTTAT reads 0.22 ± 0.0544 E-score; that for ATCGCTTC, 0.206 ± 0.0242 E-score; that for AAATATAG, 0.237 ± 0.00681 E-score. The result for AAATCAAA reads 0.309 ± 0.0265 E-score; that for ATCTGCGA, 0.35 ± 0.033 E-score; that for ATTCCAAG, 0.205 ± 0.0718 E-score. The result for AATCACAT reads 0.265 ± 0.0229 E-score.

Take AACGGATT: the binding signal came to 0.392 ± 0.0181 E-score.

In the case of ACATATCG, the binding signal was found to be 0.226 ± 0.0607 E-score. With ATCATAAA the figure was 0.232 ± 0.00949 E-score; with ACCAGATC, 0.2 ± 0.124 E-score; with ATTGCGAC, 0.346 ± 0.0296 E-score.

As for AGTATCGG, the binding signal turned out to be 0.202 ± 0.042 E-score.

With AGAAGATC, the binding signal is 0.383 ± 0.0277 E-score. With ATCTCAAA the figure was 0.337 ± 0.00799 E-score; with ATTTCATA, 0.353 ± 0.0105 E-score; with ATCGGAGA, 0.249 ± 0.0227 E-score. The result for CAATCTTC reads 0.294 ± 0.0422 E-score; that for AGATTGTC, 0.3936 ± 0.00333 E-score; that for AGGATCTC, 0.402 ± 0.0113 E-score.

As to ATTCTCCG, the binding signal was found to be 0.338 ± 0.0548 E-score. The result for AAGATATA reads 0.3097 ± 0.00108 E-score; that for AGGCAGAT, 0.213 ± 0.0549 E-score; that for CACGATTC, 0.3711 ± 0.000458 E-score. With ATATAAAT the figure was 0.276 ± 0.0236 E-score; with ATCCTCAT, 0.212 ± 0.0808 E-score. With ATATCGAG the figure was 0.296 ± 0.0718 E-score. For the sequence AAATTACG, the binding signal is 0.317 ± 0.00783 E-score. With ATTTATTG the figure was 0.216 ± 0.0481 E-score. The result for AATTTCAT reads 0.238 ± 0.0823 E-score.

ATCTCGCC: the binding signal was found to be 0.314 ± 0.0254 E-score. On to ATAGTAAT, for which the binding signal turned out to be 0.315 ± 0.0567 E-score. On to AGTAATCC, for which the binding signal came to 0.369 ± 0.00994 E-score. With AATCTATA the figure was 0.402 ± 0.0321 E-score. The result for AGATTACT reads 0.429 E-score.

Regarding ATCTCTCA, the binding signal stood at 0.295 ± 0.0129 E-score. The result for AGATTACA reads 0.477 ± 0.0126 E-score.

Take ATGATTAC: the binding signal is 0.302 ± 0.0176 E-score. The result for ATCTCTTA reads 0.337 ± 0.015 E-score; that for AGATATGA, 0.318 ± 0.00331 E-score; that for CACAATCA, 0.27 ± 0.109 E-score. Turning to ATTACGGA, the binding signal amounted to 0.366 ± 0.0276 E-score. With ATCTTTGG the figure was 0.304 ± 0.0128 E-score; with AAATCACA, 0.349 ± 0.00405 E-score. With AAATCGCA the figure was 0.3786 ± 0.00224 E-score.

Take ATCCTTTA: the binding signal was found to be 0.274 ± 0.0111 E-score. The result for ATATTCCC reads 0.393 ± 0.0225 E-score; that for AATATTAC, 0.235 ± 0.084 E-score; that for ATAGATTA, 0.339 ± 0.0049 E-score. The result for AATCCGTC reads 0.39 ± 0.0333 E-score; that for ACTGATAC, 0.204 ± 0.0454 E-score.

In the case of ATAACGTA, the binding signal came out at 0.205 ± 0.0524 E-score. The result for ATTTCCGC reads 0.333 ± 0.0224 E-score; that for AGATCTAC, 0.347 ± 0.0432 E-score; that for AATCCTGG, 0.3628 ± 0.00311 E-score. With ACGAGATC the figure was 0.41 ± 0.00651 E-score. With ATTGTGTA, the binding signal came out at 0.249 ± 0.00712 E-score.

For AATTGGAT, the binding signal was 0.2 ± 0.0585 E-score. The result for AGATCTGG reads 0.364 ± 0.0182 E-score; that for AGATTCGC, 0.482 ± 0.00816 E-score. On to ATATAACA, for which the binding signal is 0.214 ± 0.0677 E-score. As to ACGGATTC, the binding signal is 0.405 ± 0.00859 E-score. Take ATATATCA: the binding signal worked out at 0.276 ± 0.0382 E-score. With ATCTGGGG the figure was 0.27 ± 0.147 E-score; with AATCTATC, 0.366 ± 0.0334 E-score.

As for CAATCGTA, the binding signal was determined as 0.235 ± 0.0447 E-score. The result for AATTCTGT reads 0.223 ± 0.0117 E-score; that for AACGCGAT, 0.341 ± 0.0519 E-score. With AGATTCGA the figure was 0.389 ± 0.00837 E-score. In the case of AGATCGGG, the binding signal amounted to 0.239 ± 0.0369 E-score.

As for ATATCTGC, the binding signal is 0.438 ± 0.0129 E-score.

With ATTACCAC, the binding signal was 0.255 ± 0.0899 E-score. With CAATCTCG the figure was 0.404 ± 0.00662 E-score; with ACATGTGA, 0.201 ± 0.017 E-score; with ATCTTGCC, 0.261 ± 0.0186 E-score. With ATTTATAA the figure was 0.229 ± 0.0487 E-score.

As to ATCCGGAA, the binding signal worked out at 0.332 ± 0.0273 E-score. The result for AATCCTGC reads 0.356 ± 0.0181 E-score. The result for CAAATCGC reads 0.32 ± 0.038 E-score. With AAATCGCC the figure was 0.322 ± 0.0236 E-score; with ACGTAATA, 0.285 ± 0.0122 E-score; with ATTTCCCA, 0.329 ± 0.00415 E-score.

In the case of ATTCCGAG, the binding signal amounted to 0.275 ± 0.0409 E-score.

Consider AGAATCGG, for which the binding signal came to 0.375 ± 0.00432 E-score. The result for CAAATATC reads 0.375 ± 0.0172 E-score; that for AATTTAGA, 0.251 ± 0.0537 E-score; that for AATGAATC, 0.262 ± 0.0542 E-score. The result for ATTCTTAG reads 0.253 ± 0.0124 E-score; that for ATTCTTGG, 0.242 ± 0.0219 E-score; that for ATCCGCCG, 0.216 ± 0.0636 E-score. As to AAAGGAAT, the binding signal was 0.27 ± 0.0558 E-score. With ATCGTCAA the figure was 0.231 ± 0.0882 E-score. With AATCTGTC, the binding signal was 0.391 ± 0.00978 E-score.
